Screening data deposited in PubChem BioAssay by National Center for Advancing Translational Sciences (NCATS).
Sampled rows, rich in hits. Any-hit rate of the full collection: about 6.3%.
VP16 counter = counter-screen for ROR gamma inhibitors: Gal4-VP16 reporter. Drosophila S2 Gal4-VP16 UAS-luciferase, luminescence, 20 h. Potency, µM (highest dose often 53.6 µM), for the others: top-dose activity, negative = inhibition, usual class: inhibitors. 3.5% of 310,000 active. AID 2546;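 also: Gal4-VP16 expression switched on by copper sulfate through the metallothionein promoter; % is scaled to controls: 0 for no effect and ±100 for the full control effect; nearly all actives have a fitted effect of over 50% in size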
ATXN viability = viability counter-screen for ATXN expression inhibitors | S2 cells (HEK-293 line with an ATXN2-luciferase reporter) viability, CellTiter-Fluor protease fluorescence, 24 h | Potency, µM (titrated, usually from 56.7 µM), hits mostly cytotoxic | 0.49% of 400,000 active; also: nearly all actives have a fitted effect of over 40% in size
HepG2 tox = kills HepG2 cells in TGF-b inhibitor counter-screen. HepG2 CAGA-GFP viability, ATP luminescence, 18 h. Potency, µM (titrated, usually from 46.1 µM), for the others: top-dose activity change, negative = cytotoxicity, hits mostly cytotoxic. 0.76% of 410,000 active. AID 588856
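CellTiter-Glo luminescence gave cytotoxicity after 18 hours at 37 degrees C. The cells were HepG2 CAGA-GFP in 1% FBS DMEM, stimulated with 500 pg/mL TGF-beta after compound addition. %Activity was normalised to no-cell wells (complete cell-killing) and DMSO (no toxicity), and curves were fitted and classified.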
ATXN2 expr inh = ATXN2 expression inhibition | 0.72% of 360,000 active | Potency, µM (titrated, usually from 57 µM), without a hit: at the top dose activity change, negative = inhibition, actives largely listed as inhibitors | HEK-293 ATXN2-luciferase reporter, luminescence, 24 h; also: % is scaled to controls: 0 for no effect and ±100 for the full control effect; nearly all actives have a fitted effect of over 55% in size
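ATXN2-luciferase reporter cells (luciferase flanked by upstream and downstream ATXN2 gene portions) were treated 24 h at 37 °C with compounds at up to 57 uM. SteadyGlo luminescence gave expression; GF-AFC fluorescence gave viability.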
TGFb inhibitor = inhibitors of TGF-b signaling; HepG2 CAGA-GFP TGF-b/SMAD3 reporter, GFP fluorescence, 18 h; TGF-beta stimulated, 500 pg/mL final; Potency, µM (titrated, usually from 46.1 µM), without a hit: at the highest dose activity, negative = inhibition, hits mostly inhibitors; 1.2% of 410,000 active; AID 588855; also: % is scaled to controls: 0 for no effect and ±100 for the full control effect; nearly all actives have a fitted effect of over 65% in size
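Inhibition of TGF-beta-driven CAGA-GFP reporter expression in HEPG2 cells is measured by cellular GFP fluorescence after 18 h stimulation with 500 pg/mL recombinant TGF-beta in 1% FBS medium at 37 degrees C.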
RORg inh = blocks mouse ROR gamma transcriptional activity. Drosophila S2 Gal4-RORgamma UAS-luciferase reporter, 20 h. P51450. AID 2551. 5.4% of 310,000 active. Potency, µM (titrated, usually from 53.6 µM), inactives show at the highest dose activity change, negative = inhibition, usual class: inhibitors; also: % is scaled to controls: 0 for no effect and ±100 for the full control effect; nearly all actives have a fitted effect of over 60% in size
Target sequence (P51450 whole entry, looked up, the tested form may be a part): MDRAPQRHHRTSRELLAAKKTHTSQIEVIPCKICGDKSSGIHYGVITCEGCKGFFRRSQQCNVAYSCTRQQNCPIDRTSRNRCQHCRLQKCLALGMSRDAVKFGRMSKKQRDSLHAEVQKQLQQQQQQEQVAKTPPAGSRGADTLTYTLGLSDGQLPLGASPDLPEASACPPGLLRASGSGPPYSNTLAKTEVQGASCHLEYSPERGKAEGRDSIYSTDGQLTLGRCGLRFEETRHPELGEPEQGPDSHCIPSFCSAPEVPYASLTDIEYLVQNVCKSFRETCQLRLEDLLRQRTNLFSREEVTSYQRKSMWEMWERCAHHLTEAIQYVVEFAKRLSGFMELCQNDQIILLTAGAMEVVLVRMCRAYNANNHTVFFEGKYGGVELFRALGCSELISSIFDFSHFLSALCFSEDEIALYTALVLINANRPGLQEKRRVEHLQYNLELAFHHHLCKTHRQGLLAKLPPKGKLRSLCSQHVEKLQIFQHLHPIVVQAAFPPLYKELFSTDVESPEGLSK
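Using a luciferase readout, inhibitors were identified by reduced reporter activity in Drosophila cells coexpressing a copper-inducible Gal4–ROR gamma fusion and UAS-driven Photinus luciferase, incubated 20 hr after 700 uM copper sulfate.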
An asterisk follows results filed as active; i = inactive; ? = inconclusive; . = no result shown; [ ] = dose if it differs, or a comment. Calls follow the shape of the dose curve; as a rule, active = well fitted curve in the direction sought with a large enough effect; inconclusive = small, poorly fitted or top-dose-only effect, or another doubt; inactive = no such curve, though single readings can be large; an effect the other way counts as inactive or inconclusive. Potency is read from the fitted curve at half-maximal effect.

SMILES	VP16 counter	ATXN viability	HepG2 tox	ATXN2 expr inh	TGFb inhibitor	RORg inh
Cc1cccc(C)c1NC(=S)NC(=O)c1ccc(Br)o1	?	i	-18%	-12%	-9%	3.2µM*
COC(=O)C1=C(C)N(Cc2ccc(C)cc2)C(=O)/C1=C\c1ccc(O)c(OC)c1	-6%	i	-21%	18%	19%	-30%
COc1ccc(C(=O)/C=C/Nc2cc(C)ccn2)cc1	?	i	-20%	-31%	-7%	0.2µM*
CCOc1ccc(-c2cnc(NCc3cccc(Cl)c3)n2C)cc1	.	i	-3%	-3%	-34%	.
Cc1nc2cnc(N3CCN(C)CC3)nc2n(Cc2ccc(F)cc2)c1=O	5%	.	.	.	.	-7%
N#C/C(=C\c1cn(Cc2ccc(F)cc2)c2ccccc12)C(=O)NCc1ccco1	11µM*	i	-47%	0%	?	?
CC(C)(C)C(=O)Cn1c(=N)n(Cc2ccccc2Cl)c2ccccc21	?	?	-27%	-8%	0%	4.5µM*
Cc1ccsc1/C=N/NC(=O)c1nnn(-c2nonc2N)c1CSc1ccccc1	4µM*	i	5%	5%	5%	2.5µM*
COc1ccc(-c2cn(Cc3ccc4c(c3)C(=O)c3ccccc3C4=O)nn2)cc1	-3%	i	-6%	5%	-10%	-5%
CCCCCCn1c(=O)n2n(c1=O)[C@@H]1CN(S(=O)(=O)c3ccc(C)cc3)C[C@]1(O)[C@@H](OC(=O)NC1CCCC1)C2	.	.	-30%	?	11µM*	.
CCOC(=O)N/N=C\c1ccccc1OC/C=C/c1ccccc1	11%	i	-6%	22%	-5%	?
CC1(C(=O)NS(C)(=O)=O)CCN1C(=O)Cc1ccc(-c2ccccc2)cc1 (configuration not stated)	.	i	1%	3%	5%	.
COc1ccc(C2CC(=O)Oc3c(C(CCN4CCCCC4)c4ccc(N(C)C)cc4)c(OC)cc(OC)c32)cc1 (configuration not stated)	-6%	8.9µM*	7%	-22%	-12%	-1%
COc1ccccc1-c1nnc(NC(=O)c2ccccc2F)o1	2.8µM*	?	-24%	-2%	0%	2µM*
CCn1c(=O)cc(OCC(=O)NCc2ccco2)c2ccccc21	1%	i	-19%	53%	16%	4%
CCOc1cc(NC(=S)Nc2ccccc2)c(OCC)cc1NC(=O)c1ccc(OC)cc1	11µM*	?	-32%	-1%	0%	4µM*
Cc1cc(C(=O)Nc2cc(C(C)(C)C)on2)c(C)o1	2%	i	-9%	.	6%	10µM*
Cc1c(C(C)C)c(=O)n(-c2ccc(S(=O)(=O)NC3CCCCC3)cc2)n1C	11µM*	i	-22%	?	-25%	?
CN(Cc1ccccc1)S(=O)(=O)c1ccc(NC(=S)NC(=O)C2CCCC2)cc1	?	i	-5%	-19%	-6%	5µM*
CC1=C(C(=O)OC2CCCCCC2)C(c2ccccc2Cl)CC(=O)N1 (configuration not stated)	.	i	-35%	0%	?	.
O=C(ONc1ccc(N=NC(=O)c2ccccc2O)cc1)c1ccccc1	6%[0.365 µM]	1.3µM*	-24%	-17%	-11%	7.1µM*
COc1cccc(C2CC(=O)Nc3cc4c(cc32)CCC4)c1 (configuration not stated)	13µM*	?	-18%	.	-25%	?
S=c1nc[nH]c2c1[nH]c1ccc(Cl)cc12	-10%	i	-40%	-17%	-2%	-39%
N=c1c2c(ncn1Cc1ccco1)Oc1ccc3ccccc3c1C2c1ccccc1 (configuration not stated)	-16%	.	-2%	22µM*	0%	-27%
CCN1CCCC1CNCc1cc2ccc(SC)cc2nc1-c1cc(OC)ccc1OC (configuration not stated)	.	i	.	.	.	.
SMILES	VP16 counter	ATXN viability	HepG2 tox	ATXN2 expr inh	TGFb inhibitor	RORg inh
CC1CCCN(CCCNC(=O)c2ccc3c(c2)N(Cc2ccc(Cl)cc2)C(=O)c2ccccc2S3(=O)=O)C1 (configuration not stated)	.	.	20µM*	.	?	.
C[C@@H]1CNCCN1S(=O)(=O)c1cccc2cnccc12	25µM*	.	.	.	.	?
CCN(CC)C(=O)COc1ccc(/C=N/NC(=O)c2cc(-c3ccccc3OC)nc3ccccc23)cc1OC	.	i	4%	-16%	2%	.
Cc1nn(Cc2c(F)c(F)c(F)c(F)c2F)c(C)c1NC(=O)c1cccc(COc2ccccc2Cl)c1	-5%	i	-43%	?	-23%	37%
Fc1ccccc1/C=C1\CCCC2=C1NC(=S)NC2c1ccccc1F (configuration not stated)	11µM*	i	-31%	-22%	?	2.5µM*
O=C1C(=O)c2ccccc2C([O-])=C1[n+]1ccccc1	-20%	i	-3%	-13%	2%	-22%
OC(COc1cccc2ccccc12)CN1CCCC1 (configuration not stated)	-1%	i	2%	-11%	27%	15%
Cc1ccccc1CN1CCc2nnc(C(C)NC(=O)c3cc(F)ccc3F)n2CC1 (configuration not stated)	.	i	.	.	.	.
CCC(CC)C(=O)N(C)c1c(C)nc2c(OCc3cccc(OC)c3)cccn12	.	i	-29%	-20%	5%	.
CCS(=O)(=O)N1Cc2ccccc2CC1C(=O)Nc1nc2ccccc2[nH]1 (configuration not stated)	-26%	i	-14%	37%	-4%	?
Cc1cc(-c2ccnc(-n3ncc(C(=O)NCCc4cccnc4)c3C)n2)c(C)s1	.	i	.	.	.	.
N=C(N)c1ccc(OCCCOc2ccc(C(=N)N)cc2Br)c(Br)c1	.	i	.	.	.	.
COc1cc(C=C2CN(C)C(=O)C2=O)ccc1O	.	28µM*	-30%	.	-3%	.
Cc1ccc(NC(=S)NCCN(C2CCCCC2)C2CCCC2)cc1	-6%[10 µM]	?	-49%	.	?	11µM*
c1cncc(CNc2ncncc2-c2cccnc2)c1	-3%	.	.	.	.	0%
CCc1nnc(NC(=O)c2nc(S(=O)(=O)Cc3ccccc3)ncc2Cl)s1	8.9µM*	?	-95%	?	?	11µM*
COc1ccc(C(=O)NCCS(=O)(=O)N(C)C2CCCCC2)cc1	.	i	-5%	1%	0%	.
O=S(=O)(c1ccccc1)N1CCN(c2nc(-c3ccc(F)cc3)nc3cc(Cl)ccc23)CC1	.	.	-8%	.	-3%	.
COC(=O)c1c(NC(=O)CCl)sc(C(=O)N2CCOCC2)c1C	1.8µM*	?	-5%	-11%	0%	10µM*
COc1ccc(CCNC(=S)NC(=O)c2c(-c3ccccc3Cl)noc2C)cc1OC	?	i	-3%	.	-1%	8.9µM*
Cc1ccc2[nH]c3c(c2c1)CCCC3NC(=O)CCl (configuration not stated)	?	?	18µM*	?	?	-15%
CNc1ccc(/C=C2\C=Cc3ccccc32)cc1I	.	.	-23%	.	0%	.
